Our source for the outcome and AC50 values is PubChem BioAssay (EPA / NIEHS).

The structures appear in SMILES notation. Inconclusive results are not listed. Activity calls are given as the source filed them. Rule for the calls, unless noted: active = hit-call score of the fitted dose curve at least 0.9, where 1 is the maximum; inconclusive = response in the unintended direction; inactive = score below 0.9.

Read-out in one assay: glucuronosyltransferase (UGT1A1), UGT1A1 (gene 54658)
Put plainly: CLD_UGT1A1_24hr: CellzDirect (CLD) Gene Expression Assay for glucuronosyltransferase (UGT1A1) at 24 hours (AID 2283696). An outline of the steps:
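UGT1A1 transcript induction was measured by quantitative nuclease protection assay (chemiluminescence) in human hepatocyte cultures 24 h after daily fresh dosing, with 0.2% DMSO as vehicle and baseline.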
`CCCCOCCOCCOCc1cc2c(cc1CCC)OCO2`: the result was inactive.

On to `C=CCOC(Cn1ccnc1)c1ccc(Cl)cc1Cl` (stereo not drawn), for which the outcome was inactive.

On to `CC(C)(C)[C@@H](O)[C@@H](Cc1ccc(Cl)cc1)n1cncn1`, for which the result was inactive.

Regarding `CCCCCOC(=O)COc1cc(N2C(=O)C3=C(CCCC3)C2=O)c(F)cc1Cl`, the compound was classed as inactive.

Consider `CC(C)(c1ccc(O)cc1)c1ccc(O)cc1`, for which the call was inactive.

With `COC(=O)c1ccccc1C(=O)O`, the call was inactive.

In the case of `N#CSCSc1nc2ccccc2s1`, the compound was classed as inactive.

Consider `CSC(=O)c1cccc2nnsc12`, for which the call was inactive.

Take `CN(C)C(=O)Nc1ccc(Cl)c(Cl)c1`: the compound was called inactive.

Take `Cc1nn(C)c(Oc2ccccc2)c1C=NOCc1ccc(C(=O)OC(C)(C)C)cc1`: the result was inactive.

Regarding `CCNc1nc(N)nc(Cl)n1`, the compound was called inactive.

For the compound `O=C(O)C1(C(=O)Nc2ccc(Cl)cc2Cl)CC1`, the concentration at half-maximal activity (AC50) – broadly, the midpoint of the concentration-response curve, whichever way the signal moves – was 20 µM (active).

Consider `CCCN(CCC)c1c([N+](=O)[O-])cc(C(F)(F)F)c(N)c1[N+](=O)[O-]`, for which the concentration at half-maximal activity (AC50) was 8.82 µM (active).

On to `CCCCC(CC)CN1C(=O)C2C3C=CC(C3)C2C1=O` (stereo not drawn), for which the outcome was inactive.

Read-out in a further assay: xenobiotic metabolism (CYP1A2), CYP1A2 (gene 1544)
Put plainly: CLD_CYP1A2_48hr: CellzDirect (CLD) Gene Expression Assay for xenobiotic metabolism (CYP1A2) at 48 hours (AID 2283703). An outline of the steps: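 Cytotoxicity was flagged yes/no from morphology, while CYP1A2 transcript induction was detected by qNPA chemiluminescence after a 48-hour exposure. Human primary hepatocyte cultures from separate donors received fresh dosing solutions daily over two days, with 0.2% DMSO as vehicle and baseline.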
For `CCCCOCCOCCOCc1cc2c(cc1CCC)OCO2`, the AC50 is 5.82 µM (active).

Consider `CC(C)(C)[C@@H](O)[C@@H](Cc1ccc(Cl)cc1)n1cncn1`, for which the AC50 is 3.97 µM (active).

For `CCCCCOC(=O)COc1cc(N2C(=O)C3=C(CCCC3)C2=O)c(F)cc1Cl`, the result was inactive.

For `COC(=O)c1ccccc1C(=O)O`, the outcome was inactive.

With `N#CSCSc1nc2ccccc2s1`, the AC50 was 2.82 µM (active).

Consider `c1ccc2[nH]c(-c3cscn3)nc2c1`, for which the concentration at half-maximal activity (AC50) was 1.36 µM (active).

Turning to `CSC(=O)c1cccc2nnsc12`, the AC50 was 9.55 µM (active).

On to `CN(C)C(=O)Nc1ccc(Cl)c(Cl)c1`, for which the half-maximal activity concentration (AC50) is 11.9 µM (active).

Regarding `CCNc1nc(N)nc(Cl)n1`, the AC50 was 3.97 µM (active).

For `COCCO`, the compound was called inactive.

For the compound `O=C(O)C1(C(=O)Nc2ccc(Cl)cc2Cl)CC1`, the compound was called inactive.

Consider `CCCN(CCC)c1c([N+](=O)[O-])cc(C(F)(F)F)c(N)c1[N+](=O)[O-]`, for which the AC50 was 2.63 µM (active).

With `CCCOC(=O)c1ccc(C(=O)OCCC)nc1`, the compound was classed as inactive.

`CCCCC(CC)CN1C(=O)C2C3C=CC(C3)C2C1=O` (stereo not drawn): the AC50 was 12.6 µM (active).

Turning to `O=C(Nc1ccc([N+](=O)[O-])cc1Cl)c1cc(Cl)ccc1O`, the AC50 is 0.549 µM (active).

For the compound `CCN(Cc1c(F)cccc1Cl)c1c([N+](=O)[O-])cc(C(F)(F)F)cc1[N+](=O)[O-]`, the AC50 is 0.565 µM (active).

Read-out in the next assay: alkyl and aryl transferase (GSTA2), GSTA2 (gene 2939)
Nature of the assay: CLD_GSTA2_48hr: CellzDirect (CLD) Gene Expression Assay for alkyl and aryl transferase (GSTA2) at 48 hours (AID 2283708).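 Note: active means mRNA induction above DMSO vehicle baseline.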 The essentials:
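GSTA2 mRNA quantified by qNPA chemiluminescence in human primary hepatocyte lysates after 48 h of daily fresh chemical dosing. Increases fitted against 0.2% DMSO vehicle baseline; cytotoxicity from morphology annotated yes/no.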
As to `C=CCOC(Cn1ccnc1)c1ccc(Cl)cc1Cl` (stereo not drawn), the AC50 is 36.7 µM (active).

Turning to `CC(C)(C)[C@@H](O)[C@@H](Cc1ccc(Cl)cc1)n1cncn1`, the compound was classed as inactive.

Take `CCCCCOC(=O)COc1cc(N2C(=O)C3=C(CCCC3)C2=O)c(F)cc1Cl`: the compound was classed as inactive.

Turning to `CC(C)(c1ccc(O)cc1)c1ccc(O)cc1`, the call was inactive.

Turning to `N#CSCSc1nc2ccccc2s1`, the compound was classed as inactive.

As for `CSC(=O)c1cccc2nnsc12`, the outcome was inactive.

On to `Cc1nn(C)c(Oc2ccccc2)c1C=NOCc1ccc(C(=O)OC(C)(C)C)cc1`, for which the outcome was inactive.

As for `CCNc1nc(N)nc(Cl)n1`, the compound was called inactive.

Regarding `COCCO`, the call was inactive.

`CCCN(CCC)c1c([N+](=O)[O-])cc(C(F)(F)F)c(N)c1[N+](=O)[O-]`: the outcome was inactive.

For the compound `CCCCC(CC)CN1C(=O)C2C3C=CC(C3)C2C1=O` (stereo not drawn), the call was inactive.

As for `O=C(Nc1ccc([N+](=O)[O-])cc1Cl)c1cc(Cl)ccc1O`, the result was inactive.

Read-out in a further assay: glucuronosyltransferase (UGT1A1), UGT1A1 (gene 54658)
Put plainly: CLD_UGT1A1_48hr: CellzDirect (CLD) Gene Expression Assay for glucuronosyltransferase (UGT1A1) at 48 hours (AID 2283709).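 Note: actives increase expression relative to DMSO so potency refers to induction.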 The essentials:
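Quantitative nuclease protection assay (chemiluminescent) for UGT1A1 mRNA at 48 h in human hepatocyte cultures from two donors, redosed daily with fresh solutions. Induction fitted relative to 0.2% DMSO; phase-contrast morphology annotated cytotoxicity.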
Take `CCCCOCCOCCOCc1cc2c(cc1CCC)OCO2`: the AC50 was 2.22 µM (active).

As to `C=CCOC(Cn1ccnc1)c1ccc(Cl)cc1Cl` (stereo not drawn), the compound was called inactive.

As to `CC(C)(C)[C@@H](O)[C@@H](Cc1ccc(Cl)cc1)n1cncn1`, the call was inactive.

Regarding `CCCCCOC(=O)COc1cc(N2C(=O)C3=C(CCCC3)C2=O)c(F)cc1Cl`, the compound was classed as inactive.

With `CC(C)(c1ccc(O)cc1)c1ccc(O)cc1`, the compound was classed as inactive.

In the case of `COC(=O)c1ccccc1C(=O)O`, the compound was classed as inactive.

Turning to `c1ccc2[nH]c(-c3cscn3)nc2c1`, the compound was called inactive.

With `CSC(=O)c1cccc2nnsc12`, the outcome was inactive.

Consider `CN(C)C(=O)Nc1ccc(Cl)c(Cl)c1`, for which the result was inactive.

For `COCCO`, the outcome was inactive.

For `O=C(O)C1(C(=O)Nc2ccc(Cl)cc2Cl)CC1`, the compound was classed as inactive.

In the case of `CCCN(CCC)c1c([N+](=O)[O-])cc(C(F)(F)F)c(N)c1[N+](=O)[O-]`, the AC50 was 3.96 µM (active).

For `CCCOC(=O)c1ccc(C(=O)OCCC)nc1`, the result was inactive.

Regarding `CCCCC(CC)CN1C(=O)C2C3C=CC(C3)C2C1=O` (stereo not drawn), the compound was called inactive.

As for `O=C(Nc1ccc([N+](=O)[O-])cc1Cl)c1cc(Cl)ccc1O`, the compound was called inactive.

For the compound `CCN(Cc1c(F)cccc1Cl)c1c([N+](=O)[O-])cc(C(F)(F)F)cc1[N+](=O)[O-]`, the call was inactive.

System in the next assay: not listed separately
Nature of the assay: STM_H9_OrnithineISnorm_perc: Stemina devTOX quickPredict H9 human embryonic stem cell (hESC)-based Assay for Ornithine (ORN) Metabolite Biomarker, Normalized (AID 2283712; active = hit-call score of the fitted dose curve at least 0.9, where 1 is the maximum; inactive = score below 0.9;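 note: ornithine released into spent medium during last day measured by mass spectrometry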). An outline of the steps: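 Ornithine secreted by H9 hESCs after 72h compound treatment (daily media/compound renewal) was quantified in final-day media by UPLC-HRMS. Values are isotope-standard-normalized, expressed relative to 0.1% DMSO, fitted in positive direction.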
`C=CCOC(Cn1ccnc1)c1ccc(Cl)cc1Cl` (stereo not drawn): the outcome was inactive.

In the case of `CC(C)(C)[C@@H](O)[C@@H](Cc1ccc(Cl)cc1)n1cncn1`, the outcome was inactive.

In the case of `S=C(S)NCCNC(=S)S.[Mn+2].[S-]C([S-])=NCCN=C([S-])[S-].[Zn+2]`, the outcome was inactive.

Regarding `C[C@]12C[C@H](O)[C@H]3[C@@H](CCC4=CC(=O)CC[C@@]43C)[C@@H]1CC[C@@H]2C(=O)CO`, the AC50 is 77 µM (active).

`CCCCCOC(=O)COc1cc(N2C(=O)C3=C(CCCC3)C2=O)c(F)cc1Cl`: the AC50 was 0.104 µM (active).

As for `CC(C)(c1ccc(O)cc1)c1ccc(O)cc1`, the AC50 was 67.3 µM (active).

With `COC(=O)c1ccccc1C(=O)O`, the concentration at half-maximal activity (AC50) was 0.00297 µM (active).

As to `N#CSCSc1nc2ccccc2s1`, the AC50 was 17.2 µM (active).

For the compound `CSC(=O)c1cccc2nnsc12`, the AC50 was 80.2 µM (active).

As for `CN(C)C(=O)Nc1ccc(Cl)c(Cl)c1`, the outcome was inactive.

As to `Cc1nn(C)c(Oc2ccccc2)c1C=NOCc1ccc(C(=O)OC(C)(C)C)cc1`, the AC50 was 0.0118 µM (active).

`N[C@@H](Cc1cc(I)c(Oc2ccc(O)c(I)c2)c(I)c1)C(=O)O`: the outcome was inactive.

For `CCNc1nc(N)nc(Cl)n1`, the result was inactive.

Consider `O=C(O)C1(C(=O)Nc2ccc(Cl)cc2Cl)CC1`, for which the outcome was inactive.

As for `S=C([S-])NCCNC(=S)[S-].[Mn+2]`, the AC50 is 88.1 µM (active).

As for `O=C(c1ccc(O)cc1O)c1ccc(O)cc1O`, the AC50 was 51.1 µM (active).

For `CCCN(CCC)c1c([N+](=O)[O-])cc(C(F)(F)F)c(N)c1[N+](=O)[O-]`, the result was inactive.

In the case of `CC(C)CCCCCCc1ccc(O)cc1`, the AC50 is 73.4 µM (active).

As for `O=C(Nc1ccc([N+](=O)[O-])cc1Cl)c1cc(Cl)ccc1O`, the result was inactive.

`CCN(Cc1c(F)cccc1Cl)c1c([N+](=O)[O-])cc(C(F)(F)F)cc1[N+](=O)[O-]`: the AC50 is 17.2 µM (active).
